Where “and” joins values, the source holds several entries; their conditions need not be identical. Identical values can stand only once. A structure can be active in one record and inactive in another. Calls of active or inactive are those of the source. How the source made its calls: active means hit-call score of the fitted dose curve at least 0.9, where 1 is the maximum; inactive means score below 0.9.
Target: Retinoic acid receptor alpha (Homo sapiens) (UniProt P10276)
Experiment: ATG_DR5_RAR_CIS: Attagene CIS-FACTORIAL HepG2 Assay for human Retinoic Acid Receptor Alpha (RARE), DR5 submotif (AID 2282934);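 on AC50: reporter responds to endogenous RAR alpha beta and gamma in HepG2 not RARA alone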
Conditions: HepG2 Attagene cis-factorial RARE DR5 reporter, mRNA; actives raise or lower the signal
Experimental: ATG_CIS is a cell-based, multiplexed-readout assay that uses HepG2, a human liver cell line, with measurements taken at 24 hours after chemical dosing in a 24-well plate.ATG_DR5_RAR_CIS is one of 52 assay component(s) measured or calculated from the ATG_CIS assay. It is designed to make measurements of mRNA induction, a form of inducible reporter, as detected with fluorescence intensity signals by Reverse transcription polymerase chain reaction (RT-PCR) and Capillary electrophoresis technology.Data from the assay component ATG_DR5_RAR_CIS was analyzed into 1 assay endpoint. This assay endpoint, ATG_DR5_CIS, was analyzed with bidirectional fitting relative to DMSO as the negative control and baseline of activity. Using a type of inducible reporter, measures of mRNA for gain or loss-of-signal activity can be used to understand the reporter gene at the transcription factor-level as they relate to the gene RARA and RARB and RARG. Furthermore, this assay endpoint can be referred to as a primary readout, because this assay has produced multiple assay endpoints where this one serves a reporter gene function. To generalize the intended target to other relatable targets, this assay endpoint is annotated to the nuclear receptor intended target family, where the subfamily is non-steroidal.
Human liver HepG2 cells are transiently transfected with multiple reporter transcription units (MRTUs) in 6-well plates using FuGene 6 reagent (Roche; 3 ml FuGene/1 mg DNA). The MRTU constructs are regulated by a cis-regulating element (promoter). […] A major difference between the CIS and TRANS system is that in CIS activities of endogenous TFs are measured, whereas the TRANS assay evaluates changes in activities of exogenous, chimeric NR-Gal4 proteins. […] At the end of 24 hour incubation, total RNA was isolated using TriZol reagent (Invitrogen). The isolated RNA is then reverse-transcribed using oligo(dT) primer and Mo-MLV reverse transcriptase (Invitrogen) with DNAse I (Ambion) treatment for 30 min. The one-tenth of the produced cDNA was amplified by PCR using Taq DNA polymerase (Invitrogen) and two reporter sequence-specific primers. The PCR products were fluorescently labeled by primer extension with 6-arboxyfluorescein (6-FAM) 5'-labeled reporter sequence-specific primer (2 min at 95 C, 20 s at 68 C and 10 min at 72 C) and these products were digested with 5U of HpaI (New England Biolabs) for 2h at 37 C. The fragments were purified using Qiaquick PCR columns (Qiagen), analyzed on an ABI 3130xL genetic analyzer (Applied Biosystems) with peak positions identified by using a set of X-rhodamine (ROX)-labeled MapMarker1000 molecular weight standards (BioVentures). The raw capillary electrophoresis data was processed using Attagraph software (Attagene).

Retinoic acid receptor alpha (Homo sapiens), sequence (P10276 whole entry, looked up): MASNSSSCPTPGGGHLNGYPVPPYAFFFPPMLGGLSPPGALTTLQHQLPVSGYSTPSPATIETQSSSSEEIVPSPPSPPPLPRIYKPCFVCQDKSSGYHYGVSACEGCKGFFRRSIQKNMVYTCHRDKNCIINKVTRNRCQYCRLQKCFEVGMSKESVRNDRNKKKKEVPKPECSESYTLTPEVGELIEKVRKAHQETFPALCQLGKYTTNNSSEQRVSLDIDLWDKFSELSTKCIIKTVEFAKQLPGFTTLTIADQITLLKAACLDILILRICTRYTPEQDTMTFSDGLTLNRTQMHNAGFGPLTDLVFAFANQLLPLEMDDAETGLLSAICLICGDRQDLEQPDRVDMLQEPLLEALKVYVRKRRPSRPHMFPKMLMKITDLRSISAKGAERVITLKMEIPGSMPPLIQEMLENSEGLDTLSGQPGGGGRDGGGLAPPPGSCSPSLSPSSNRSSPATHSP

SMILES	outcome	AC50
CCCCC1CCCCC(=O)O1 (stereo not given)	inactive	
CCCCOCCOCCOCCO	inactive	
C=C(C)C(=O)OCCC[Si](OC)(OC)OC	inactive	
CC/C=C\CCOC(=O)C(C)C	inactive	
CCO[Si](CC)(OCC)OCC	inactive	
CCCCCCCCOC(C)=O	inactive	
CC(=O)Nc1cc(S(=O)(=O)O)cc2cc(S(=O)(=O)O)c(N=Nc3ccccc3)c(O)c12	inactive	
CC(C)(O)CCc1ccccc1	inactive	
CC(=O)OCC=C(C)CCC=C(C)CCC=C(C)C	inactive	
CCCO	inactive	
c1ccc(Sc2ccccc2)cc1	inactive	
CC(O)CN (stereo not given)	inactive	
COc1ccc(C(C)=O)cc1	inactive	
C=CC(C)CCCC(C)(C)O (stereo not given)	inactive	
CCCCCCCC1CCCC1=O (stereo not given)	inactive	
CCCCCCCCCCCCOCCOS(=O)(=O)O	inactive	
CCOC(=O)C=Cc1ccccc1	inactive	
CCCCOCCOC(=O)c1ccccc1C(=O)OCCOCCCC	inactive	
O=[N+]([O-])c1cc(N(CCO)CCO)ccc1NCCO	inactive	
CC(C)(C)c1cccc(O)c1	inactive	

SMILES	outcome	AC50
CCCCCc1cccc(=O)o1	inactive	
O=Cc1ccccc1O	inactive	
C#C[C@]1(O)CC[C@H]2[C@@H]3CCc4cc(O)ccc4[C@H]3CC[C@@]21C	inactive	61 µM (active) and 81.7 µM (active) and 24.8 µM (active)
C[C@]12CC[C@@H]3c4ccc(O)cc4CC[C@H]3[C@@H]1CC[C@@H]2O	inactive	
O=C(O)CS	inactive	
O=S(=O)(O)CCCN1CCOCC1	inactive	
CCCCCCOc1ccc(O)cc1	inactive	
CCCCN(CCCC)CCCCCCN(CCCC)CCCC	inactive	
ClCCOCCOCCCl	inactive	
CCCCC/C=C\C=C\C(=O)OCC		28.3 µM (active)
NS(=O)(=O)c1cc(C(=O)O)c(NCc2ccco2)cc1Cl	inactive	
Nc1cc([N+](=O)[O-])ccc1C(=O)O	inactive	
CCCCCCCC(=O)N(C)C	inactive	
CCCCCCCCCO	inactive	
CC(=O)CC(C)(C)C1CCCCC1	inactive	
OC[C@@H](O)[C@H](O)[C@@H](O)[C@@H](O)CO	inactive	
c1ccc2scnc2c1	inactive	
CC(=O)Oc1c(C)c(C)c2c(c1C)CC[C@@](C)(CCC[C@H](C)CCC[C@H](C)CCCC(C)C)O2	inactive	
CNC(=C[N+](=O)[O-])NCCSCc1ccc(CN(C)C)o1	inactive	

Source: PubChem BioAssay (EPA / NIEHS)
